In all, about 25,000 sequences were measured (“ln(normalized median fluorescence intensity)”: median about 9.7, highest 2% from about 11 on). What follows is part of a selection rich in the highest values, with near analogues and random picks from the rest.
System: PfAP2-HC AP2 domain (GST-tagged)
Assay: gcPBM binding intensity (ln(normalized median fluorescence intensity)); higher = stronger DNA binding
Method in brief: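 The highest Masliner-normalised natural-log median intensity across replicate spots of either probe orientation is reported as binding intensity. GST-tagged P. falciparum DNA-binding domains expressed in E. coli were applied for 1 h to an Agilent 4 × 180k array of primer-extended double-stranded 36-bp intergenic genomic probes plus negative controls, and bound protein was detected with Alexa488 anti-GST antibody and scanned at 488 nm.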

| Sequence | gcPBM binding intensity (ln) |
| --- | --- |
| TATATACATATATACACACACATATATATATATATA [CACACA_site2805] | 10.1 |
| AACTTGTATTTATACACACACACACTGTCTTTTTTT [CACACA_site7009] | 10.5 |
| ATGTTACTCAGACACACACACATAAAAAAACAAAAA [CACACA_site3249] | 10.4 |
| TATTCCCCCCAACACACACACACACCGACATACCAC [CACACA_site8723] | 11.5 |
| AAAAAACACAGACATACACACAAAAAGGTTATAAAT [CACACA_site4222] | 10.2 |
| CCAACAAAAATAAGCACACACAAATATACATACATA [CACACA_site3606] | 11.1 |
| ATATGTTACAGACACACACACACATAAAAAAACAAA [CACACA_site3248] | 11.1 |
| AAAAAAGGAAAAGATACACACCGTAAATTAAAATTT [CACACA_site5908] | 10.2 |
| TTCACTAATAAATACGCACACATATACAGATATATA [CACACA_site4887] | 9.94 |
| AAAAAAAAAAAACATACACACAAATATATACATACA [CACACA_site4011] | 10.2 |
| AATATAAAAATGTTTACACACACACCGAAATATATT [CACACA_site8800] | 11.2 |
| TAATTAAAATTATTTATAAATTAGTATATTTCTATA [CACACA_negctrl_site663] | 9.42 |
| AAAGTTACATTCGACACACACATAACAACTAAATAA [CACACA_site3419] | 10.1 |
| AAAAACCATTGGCACACACACATAATATATAATATA [CACACA_site4903] | 11.4 |
| TTTTTTTTTTTGGTTACACACATTTGTATATTCTCA [CACACA_site134] | 9.89 |
| ATACAATAATATAAATGTACAAATTATATCTTAATT [XGTACX_site6004] | 9.62 |
| ATATTTGTATAAATTGCACACTTTATTTTTTTTAAG [CACACA_site1558] | 9.61 |
| TATATATATATATATTGTACATAATGTATATATGTT [XGTACX_site3448] | 9.74 |
| GTTGTTATATAAAATTGTACATAAAAAACAAAATAT [XGTACX_site5313] | 9.66 |
| TATATATAGAAACACACACACACATATATATATATA [CACACA_site4116] | 10.3 |
| CACACGCACGAACACACACACATATAAATATAAATA [CACACA_site6299] | 10.2 |
| TATTTTTAATATTTTGCATGCAGTATTTTATAAAAT [TGCATGCA_site250] | 9.52 |

| Sequence | gcPBM binding intensity (ln) |
| --- | --- |
| AATACACGCAAACACACACACACACCCACATATATA [CACACA_site638] | 10.8 |
| TATATACATAGACACCCACACACAAAAAAAAAAAAA [CACACA_site8186] | 10.2 |
| TTATTTTTATTATTTTGTATATATATTTATAGAAAA [XGTACX_negctrl_site465] | 9.28 |
| CATATACATACACATACACACATACAGACATACACA [CACACA_site6919] | 10.2 |
| AAATAGCCAAAAATCATGCACACCTAAAAAAAAAAA [CACACA_site2572] | 9.77 |
| TATATATATATATATTGTACTATATAGTATCTTTTT [XGTACX_site1646] | 9.78 |
| AACACCCACAGACACACACACAAAAATGATTAAAAA [CACACA_site2433] | 10.9 |
| ATATACATTAAATGAACACACATAAATAAATTACAT [CACACA_site2852] | 9.89 |
| ATATATATGAATACATGTACGTATTTGTCTATGTAT [XGTACX_site8306] | 9.81 |
| TAATACTTAGAGAAAAGTACGTATGAACTTATGTAA [XGTACX_site5504] | 9.59 |
| TTTTTTACATCCATAAAACTTTTTCTCTTTTAAAAT [CACACA_negctrl_site1745] | 9.43 |
| TTTCAAAAAAATAATGTGCACATTAGAAAATAAATA [GTGCAC_site9416] | 9.78 |
| TACATATACAGACACACACACACACCCCCACAAAAA [CACACA_site495] | 10.8 |
| AAAAAAAAAAAAAAAACACACATACACGCACGCACA [CACACA_site7569] | 10.8 |
| CATACACCCGGACACACACACACACCCATATATAAT [CACACA_site4494] | 10.5 |
| TAAATAAATAAAAAAACACACATATATATATATATA [CACACA_site4029] | 10 |
| TAAATATAAAAATGCACACACACAAAAAAAAAAAAA [CACACA_site895] | 11.4 |
| TCATACTGTATATTTTGTACTTATATATATATTATA [XGTACX_site6136] | 10 |
| ATACAACAAAAATAAGCACACACAAATATACATACA [CACACA_site9201] | 10.8 |
| AATTTTTTTTAATGATGTACTTTTTGAAAATAAACT [XGTACX_site4221] | 9.31 |
| AAAAAACACGGACACACACACATATACATACATACA [CACACA_site5470] | 10.6 |
| CAAAAAAAATTATACACACACACACCGATATATATA [CACACA_site4719] | 11.1 |

— the supplement of paper PMC11417369
